# Screens (PubChem BioAssay)
# Shown is part of a subset that was picked to be rich in hits.
# Pf Dd2 growth = blocks in vitro growth of P. falciparum Dd2; 120,000 compounds, 4.3% hits; Potency, µM (doses to about 28.9 µM), for inactives: top-dose activity, negative = inhibition, usual class: inhibitors; AID 1347417; P. falciparum Dd2 growth, SYBR Green, 72 h; active = well fitted inhibition curve with a large enough effect;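 also: plate controls were DMSO vehicle for no effect and reference drug for full effect; nearly all actives have a fitted effect of over 65% in size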
#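 Readout: SYBR Green fluorescence, 485 nm excitation, 535 nm emission, after ~16 h lysis at 37C. Before that, Dd2-infected red cells (2.5% hematocrit) grew 72 h with compound, 29 uM top final concentration.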
# * hit, by the source's call; i = inactive; [ ] = remark or other dose. Potency is read from the fitted curve at half-maximal effect.
SMILES,Pf Dd2 growth
Cc1ncccc1C(=O)N1CCC(COc2ccc3c(cnn3CC[S+](C)(=O)[O-])c2)CC1,-7.4%
CCOc1ccc(CCNC(=O)c2ccc(C)c(-n3c(C)nc4cccnc43)c2)cc1OCC,-2.2%
Cc1nn(C)c(C)c1CCC(=O)N1C[C@@H](Oc2cccnc2)C[C@H]1C(=O)NC1CC1,10.3%
Cc1ccccc1CN1CCCC(CCNS(=O)(=O)C2CC2)C1 (stereo not drawn),10µM*
COCc1cc(=O)n(CC(=O)Nc2ccc(C)cc2C)c(N2CCOCC2)n1,-3.8%
O=C1CC2(CCN(CC3CCCCC3)CC2)Oc2ccccc21,-8.2%[44.1 µM]
COc1ccc(C(=O)N2CCN(C(=O)c3nnn4c3COC(c3ccccc3)C4)CC2)c(C)c1 (stereo not drawn),-2.3%
Cc1nc2ncnn2c(C)c1CCC(=O)N1CCN(c2ccc(F)cc2)CC1,4.7%
CCN1CCC2(Cc3ccccc3CN(C(=O)C3CCCC3)C2)C1 (stereo not drawn),8.91µM*
CCn1cc(CN2C[C@@H](COC)[C@H](C(=O)N(C)C)C2)cn1,7.4%
Cc1ccc(S(=O)(=O)NC[C@H]2O[C@@H](CO)[C@@H](O)[C@H]2N2CCN(c3ncccn3)CC2)cc1,14.0%
Cc1cccc(N2C(=O)CSC23C(=O)N(CC(=O)NCc2ccccc2Cl)c2ccccc23)c1 (stereo not drawn),10µM*
CCN1c2cc(C(=O)N3CCN(c4ccccn4)CC3)ccc2C(=O)N2CCCCC21 (stereo not drawn),i
OCCCc1nc2n(n1)C(c1cccc(Cl)c1)C=C(c1ccccc1)N2 (stereo not drawn),i
COCc1ccc2c(c1)c(OC(C)(C)C(=O)NC1CC1)nn2Cc1ccccc1,i
COC(=O)CNC(=O)N1CCC(N2C(=O)C(OCC3CC3)C23CCCCC3)CC1 (stereo not drawn),-17.4%
O=C(NCc1cccnc1)c1nc(-c2ccc(Cl)cc2Cl)c2cnccn12,11.2µM*
CCOC(=O)N1CCN(Cc2nc3cc(NC(=O)c4ccccc4OC)ccc3n2C(C)C)CC1,-1.5%
O=C1NCCCCCN(C(=O)CC2CCCCC2)[C@@H]2C[C@@H](C(=O)N3CCc4ccccc4C3)C[C@H]12,7.08µM*
CC1=NS(=O)(=O)N(C)C=C1C(=O)OCc1nc(Cc2ccc(C)cc2)no1,-9.5%
O=C(CCCc1ccccc1)Nc1ccc(OC2CCNCC2)nc1,i
COc1ccc(C2C(C(=O)Nc3ccc(C)cc3C)=C(C)Nc3nc(SC)nn32)cc1OC (stereo not drawn),15.4%
Cc1nn(-c2ccccc2)c(C)c1[C@@H]1C=C[C@@H](NC(=O)CC(C)(C)CC(=O)O)C1,-3.5%[44.1 µM]
Cc1noc(C)c1C(=O)N1Cc2ccccc2CC2(CCN(CC3CCNCC3)CC2)C1,16.9%
COc1ccc(C(=O)N2CCC(n3cc(-c4nc(-c5ccccc5)no4)nn3)CC2)cc1,1.26µM*
SMILES,Pf Dd2 growth
O=C(NCc1nnc2n1C(C(=O)N1CCOCC1)CC2)Nc1cccnc1 (stereo not drawn),13.7%
O=C1CC2CCCC(C1)N2C(=O)c1ccc(F)cc1,12.8%[44.1 µM]
CCc1ccccc1NC(=O)c1c(NC(=O)c2ccccc2)sc2c1CCCC2,41.7%
CC(=O)N1CCN(C[C@@H]2C=C(C)[C@H](Cc3nnc(-c4ccccc4F)o3)C[C@H]2C(C)C)CC1,12.6µM*
CCC(=O)NCCc1sc2nc(-c3ccc(OC)cc3)nn2c1C,-6.4%
CN(C)c1nc2c(c(=O)[nH]1)CCN(Cc1ccccc1)CC2,16.7%[5.79 µM]
NC(=O)c1ccc(NC(=O)C[C@H]2NC(=O)c3ccccc3NC2=O)cc1,4.6%
FC(F)(F)CN1C2CCC1CN(c1nnc(Cl)c3ccccc13)C2,0.708µM*
CCCN1CCC2(CCN(C(=O)c3ccccc3F)CC2)Oc2ccccc21,i
COc1cc(=O)n2c(c1C(=O)Nc1ccccc1C)CCCC2,19.1%
CCOc1ccccc1C(=O)N1CCN(C(=O)c2nnn3c2COC(c2ccc(Cl)cc2)C3)CC1 (stereo not drawn),-9.2%
CC1=C[C@@H](CN2CCN(C)CC2)[C@H](C(C)C)C[C@H]1Cc1nnc(C)o1,i
COc1ccc(-c2nn3c(=O)cc(CN4CCN(C(=O)COc5ccc(F)cc5)CC4)nc3s2)cc1,-6.8%
COC(=O)CNC(=O)c1nc(-c2ccccc2OC)c2cnccn12,10.3%
CCC(C(=O)NC1CCN(c2cnn(C)c(=O)c2)CC1)c1ccccc1 (stereo not drawn),-0.8%
COCCN1Cc2ccc(NCC(C)C)nc2C(C)(C(=O)NCc2cccnc2)C1 (stereo not drawn),-17.1%[44.1 µM]
O=C(c1nc(-c2ccc(Cl)nc2)c2cnccn12)N1CCOCC1,5.0%
Cc1nc2ncnn2c(C)c1CCC(=O)N1CCN(c2cccc(Cl)c2)CC1,7.2%
Cc1ccccc1-c1nccc2c(=O)cc(-c3ccncc3)oc12,-18.5%[44.1 µM]
CN(Cc1cccnc1)Cc1nc(C2(O)CCN(C3CCCC3)CC2)cs1,i
Cc1cc(N2CCCCC2)nc2ccc(NC(=O)/C=C/c3ccc(OC(C)C)cc3)cc12,10µM*
Cc1nnc2n1CCC(N(C)C(=O)NCc1ccco1)CC2 (stereo not drawn),-24.2%
